High-throughput results deposited in PubChem by National Center for Advancing Translational Sciences (NCATS).
KCNH2 3.1 inh: blocks the human KCNH2 3.1 channel isoform | U2OS KCNH2 3.1, thallium flux FluxOr; active compounds read low | activity change, % (tested at about 1.8 µM) | 0.95% of 340,000 active | AID 720553;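 active = maximum activity change below -70%; inconclusive = maximum activity change from -70% to -50%; inactive = maximum activity change above -50%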;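 note: thallium influx rate constant from kinetic fluorescence after stimulation buffer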
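Measured as rate of thallium-driven FluxOr signal in transduced U2OS cells carrying the 3.1 channel, read kinetically for 2 min upon stimulation; values are rate constants scaled to DMSO control wells.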
KinaseGlo FLuc: Kinase-Glo luciferase inhibition (counter-screen); Potency, µM (series often up to 38.3 µM), for the others: top-dose activity change, negative = inhibition, hits mostly inhibitors; 0.28% of 200,000 active; Q27757; Kinase-Glo luciferase, ATP luminescence, 8 min; active = well fitted inhibition curve with a large enough effect; inconclusive = small, poorly fitted or top-dose-only effect; note: potency is the fitted concentration of half-maximal effect; nearly all actives have a fitted effect of over 60% in size
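Compound is pinned into ATP-containing buffer (10 uM ATP, imidazole pH 7.2, 7 mM MgCl2). Kinase-Glo luciferase reagent is then added. Light output is recorded following an 8-min room-temperature incubation.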
KCNH2 WT inh: inhibitors of human wildtype KCNH2 potassium channel; U2OS, BacMam KCNH2, thallium flux FluxOr; active compounds read low; 0.37% of 340,000 active; AID 720551; activity change, % at 1.84 µM; Q12809;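 active = maximum activity change below -70%; inconclusive = maximum activity change between -70% and -50%; inactive = maximum activity change above -50%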
Target sequence (Q12809 whole entry, looked up): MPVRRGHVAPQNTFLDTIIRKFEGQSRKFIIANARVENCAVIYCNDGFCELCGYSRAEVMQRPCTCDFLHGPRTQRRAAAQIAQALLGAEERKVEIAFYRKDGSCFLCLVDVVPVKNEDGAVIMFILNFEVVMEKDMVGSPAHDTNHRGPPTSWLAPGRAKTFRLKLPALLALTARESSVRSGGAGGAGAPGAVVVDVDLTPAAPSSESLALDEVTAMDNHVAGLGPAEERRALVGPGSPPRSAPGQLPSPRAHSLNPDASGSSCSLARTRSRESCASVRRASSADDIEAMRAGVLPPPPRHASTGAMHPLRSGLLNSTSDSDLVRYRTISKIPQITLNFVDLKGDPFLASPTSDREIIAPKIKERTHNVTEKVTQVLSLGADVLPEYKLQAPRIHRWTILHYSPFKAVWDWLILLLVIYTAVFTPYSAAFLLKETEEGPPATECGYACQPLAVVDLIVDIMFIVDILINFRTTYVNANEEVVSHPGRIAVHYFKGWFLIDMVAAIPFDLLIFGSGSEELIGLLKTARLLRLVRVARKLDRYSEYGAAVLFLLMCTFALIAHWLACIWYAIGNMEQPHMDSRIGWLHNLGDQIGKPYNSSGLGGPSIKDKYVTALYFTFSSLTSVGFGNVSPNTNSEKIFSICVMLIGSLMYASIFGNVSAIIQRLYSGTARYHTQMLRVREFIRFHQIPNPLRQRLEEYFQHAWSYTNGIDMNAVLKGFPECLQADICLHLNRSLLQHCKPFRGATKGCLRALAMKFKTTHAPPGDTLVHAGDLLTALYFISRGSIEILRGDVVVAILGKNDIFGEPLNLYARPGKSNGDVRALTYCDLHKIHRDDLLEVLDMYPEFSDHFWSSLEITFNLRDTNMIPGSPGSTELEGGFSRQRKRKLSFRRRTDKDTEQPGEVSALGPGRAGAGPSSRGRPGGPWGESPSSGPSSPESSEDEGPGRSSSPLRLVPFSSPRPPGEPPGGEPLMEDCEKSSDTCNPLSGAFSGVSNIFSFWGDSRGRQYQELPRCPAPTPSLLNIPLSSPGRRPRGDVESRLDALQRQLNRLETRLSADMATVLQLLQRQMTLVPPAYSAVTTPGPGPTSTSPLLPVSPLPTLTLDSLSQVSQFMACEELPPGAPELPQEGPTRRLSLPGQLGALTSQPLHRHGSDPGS
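U2OS cells were transduced with wild-type KCNH2 virus (2.03 x 10^8 / mL) for 4 h at room temperature, then cultured overnight at 37 C. Thallium flux was read with FluxOr dye. Rate constants were normalized to DMSO controls.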
An asterisk follows results filed as active; ? = inconclusive; nt = no result shown; ! = a repeat was not active; [ ] = another dose, or the depositor's remark. A selection: hits, their analogues and other compounds. The true share with any hit is near 1.2%. % is set by controls: 0 for no effect and ±100 for the full control effect.

SMILES	KCNH2 3.1 inh	KinaseGlo FLuc	KCNH2 WT inh
COc1cccc2[nH]c3c(N4CCCCC4)ncnc3c12	6.6	2.0%	4.7
CC(=O)Nc1ccc(NC(=O)COc2ccc([N+](=O)[O-])cc2)cc1	-9.5	nt	-2.5
COc1ccccc1OCCCCN1CCN(C(c2ccccc2)c2ccccc2)CC1	-93.3*	1.6%	-48.9
O=C(O)c1ccccc1NCn1c(=S)sc2ccccc21	nt	-5.9%[7.66 µM]	nt
O=C(Nc1ccccn1)c1ccc(Br)s1	-8.8	nt	3.1
CC1C(=O)N(Cc2ccc([N+](=O)[O-])cc2)c2ccccc2N1C(=O)c1c(F)cccc1F (configuration not stated)	-1.5	nt	-79.4*
CC(C)c1ccc(CNc2ccc(N3CCOCC3)cc2)cc1	-175.4*	1.1%	-131.3*
Cc1ccc(/C=C2/C(=O)c3ccc(C(=O)O)cc3C2=O)o1	2.7	-3.9%	-12.4
O=C(/C=C\Nc1ccc2c(c1)OCO2)c1ccccn1	12.1	14.1µM*	16.7
OCCC1CN(Cc2cccn2-c2ccccn2)CCN1C1CCCC1 (configuration not stated)	-0.4	nt	42.4
CC(C)C[C@@H](CC(=O)N[C@@H](CCC(=O)O)CC(=O)O)NC(=O)[C@@H]1CNCC[C@H]1NC(=O)C[C@@H](NC(=O)C[C@H](CO)NC(=O)[C@@H]1CCCC[C@H]1N)C(C)C	nt	-2.3%	nt
CCN1C(=O)[C@H]2[C@H]3CN=C(SCc4ccccc4)N3[C@@](CC)(C(=O)OC)[C@H]2C1=O	-5.1	nt	-0.2
CCOC(=O)C(CCc1ccccc1)NC(C)C(=O)N1Cc2ccccc2CC1C(=O)O (configuration not stated)	nt	-8.3%	nt
O=C(Nc1ccc([N+](=O)[O-])cn1)c1cc(-c2cccc(Br)c2)nc2ccccc12	-80.7*	0.9%	-7.2
NC(=O)c1ccccc1NC(=O)NC1CCCCC1	-71.4*	-6.3%	-3.2
CCCc1cc(=O)oc2cc(OCc3cc(OC)c(OC)c(OC)c3)c(Cl)cc12	13.1	1.9%	-1.8
COc1ccc(CN2CCCC(C(=O)c3ccc4c(c3)OCO4)C2)c(F)c1 (configuration not stated)	-6.6	nt	38.2
CCC(=O)Nc1cccc(C2=NOC3(C2)C[C@H](C(N)=O)N(C(=O)CC#N)C3)c1 (some centres not stated)	5.7	nt	-0.9
Cc1cc(NS(=O)(=O)c2ccc(NC(=O)Cc3ccc([N+](=O)[O-])cc3)cc2)nc(C)n1	7.2	nt	-2.9
COc1cc(C(=O)N2CCN(C3CCCCC3)CC2)cc(OC)c1OC	4.4	nt	6.3
CCC(=O)Nc1ccc(-c2nn3c(C)nnc3s2)cc1C	-115.2*	-0.6%	-22.3
O=C(Nc1ccc([N+](=O)[O-])cn1)c1cc(-c2cccc(Cl)c2)nc2ccccc12	?	2.2%	?
Cc1ccc(OC(=O)C2c3ccccc3Oc3ccccc32)cc1C	-19.6	-4.5%	-131.2*
Cc1nn(C)c(Cl)c1CN1CCC(CO)(CCOc2ccccc2)CC1	-14.0	-1.0%	10.8
COC(=O)N[C@H](C[N+](=O)[O-])c1cccc(C)c1	nt	1.9%	nt
SMILES	KCNH2 3.1 inh	KinaseGlo FLuc	KCNH2 WT inh
Cc1ccn(S(=O)(=O)c2ccc(N3CCCC3=O)cc2)n1	-5.9	nt	9.3
O=c1[nH]c(=O)n(Cc2ccco2)c2c1C(C(F)(F)F)(C(F)(F)F)N=C(CCc1ccccc1)N2	-108.2*	-0.9%	1.7
Cc1ccc(S(=O)(=O)N2CCC(C(=O)NNC(=O)c3ccccc3)CC2)cc1	-115.4*	-1.7%	14.9
COc1cccc(NC(=O)CN2CCC(C)CC2)c1	16.4	-0.6%	-1.7
Nc1ccc(CSc2ccccc2)cc1	-3.0	nt	2.3
Cc1ccc(NC(=S)N/N=C2\CC3CC=CC23)c(C)c1 (configuration not stated)	2.9	0.1%	-3.3
COc1ccc(CNCC(O)(c2ccccc2)c2ccc(F)cc2)cc1OC (configuration not stated)	0.0	nt	-15.7
O=C(Cn1ccc2ccccc2c1=O)NCC(=O)N1CCN(c2ccc(F)cc2)CC1	-0.4	nt	-8.7
COC(=O)CSc1nc(N2CCOCC2)c2c(c1C#N)CCCC2	8.8	nt	14.7
O=C(CCN1CCCCC1)N1CCc2c([nH]c3ccccc23)C1c1cccnc1 (configuration not stated)	-72.5*	nt	?
CC(C)(CN1CCCC1)NC(=O)C1CCC(=O)N(CCCN2CCOCC2)C1 (configuration not stated)	-5.2	nt	12.6
Cc1c(/C(O)=C2\C(=O)C(=O)N(CCCN(C)C)C2c2ccco2)cnn1-c1ccccc1 (configuration not stated)	-16.0	nt	-8.3
COc1ccc2nc(-c3ccc(N)cc3)[nH]c2c1	4.0	10µM*	-0.1
COc1ccc2nc(-c3ccccn3)[nH]c2c1	7.0	nt	10.3
CC(/C=C\c1cccnc1)=C/C(=O)O	-77.1*!	0.0%	-0.6
Cc1c(Br)c([N+](=O)[O-])nn1CC(=O)N1CCc2ccccc21	19.2	-1.4%	-3.5
O=C(Nc1cc(-c2ccccc2)nn1-c1c(Cl)cccc1Cl)c1ccc(F)cc1	2.0	nt	-8.4
CCc1cc(=O)oc2cc(C)cc(OCC(=O)NC(Cc3ccc(Cl)cc3)C(=O)O)c12 (configuration not stated)	12.6	nt	4.0
COc1ccc(CN(C)C(=O)c2cccc(S(=O)(=O)N3CCc4ccccc43)c2)c(OC)c1	-2.9	nt	-3.5
CCCCN(C(=O)Cc1ccc(S(=O)(=O)N2CCOCC2)s1)c1c(N)n(CCCC)c(=O)[nH]c1=O	-3.6	nt	-74.9*
